Only some compounds are listed: those with a hit (about 12% of all), similar ones and a draw of the others.
Shiga inhibitor = blocks Shiga toxin action in Vero cells. Vero cells, Shiga toxin protein synthesis inhibition reporter. inhibition, % at 38.7 µM. 9.2% of 290,000 active; in the data active means inhibition mostly above about 28%, no sharp cut-off; inactive means mostly below about 43%; further: 0% is about no effect
FMDV inh = foot and mouth disease virus antiviral activity | FMDV antiviral cell-based qHTS | Potency, µM (highest dose often 57.9 µM), for the others: at the top dose activity change, negative = inhibition, most hits filed as inhibitors | 1.2% of 410,000 active | AID 1159524; calls by dose curve; tested in HEK293T cells; further: read-out not given here; potency means the concentration at half of the fitted maximal effect; on the % scale 0 is the no-effect control and ±100 the full control effect; nearly all actives have a fitted effect of over 45% in size
CHX counter = affects cycloheximide protein synthesis inhibition readout, counter-screen; cell reporter, cycloheximide protein synthesis inhibition counterscreen; max response, %; 12% of 300,000 active; AID 2314; in the data active means max response mostly above about 13%, no sharp cut-off; inactive means mostly below about 14%; further: read at 38.3 µM for the half of the compounds with a filed dose; 0% is about no effect
Sm TGR inh = blocks Schistosoma mansoni thioredoxin glutathione reductase. purified TGR, DTNB reduction, TNB absorbance 405 nm. 3% of 360,000 active. Potency, µM (titrated, usually from 114 µM), for the others: at the highest dose activity change, negative = inhibition, hits mostly inhibitors; active means well fitted inhibition curve with a large enough effect; inconclusive means small, poorly fitted or top-dose-only effect; inactive means no such curve, though single readings can be large or run the other way; further: potency means the concentration at half of the fitted maximal effect; on the % scale 0 is the no-effect control and ±100 the full control effect; nearly all actives have a fitted effect of over 60% in size
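TGR 20 nM + NADPH 100 uM (dispensed conc.), cpd preinc 15 min RT; start with NADPH (500 uM addition) then DTNB (15 mM addition). Kinetic TNB absorbance, 405 nm filter. Four-parameter Hill fit across titration.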
Numbers without * were called inactive; ? = inconclusive; · = no result shown; ! = repeats disagree; [ ] = dose if it differs, or a comment.

SMILES	Shiga inhibitor	FMDV inh	CHX counter	Sm TGR inh
COc1ccccc1CNC(=O)CCCNC(=O)c1ccc(Cl)cc1	6	-4%	8	5%
COc1cccc2cc(-c3n[nH]c(=S)n3C)oc12	11	0%	-2	0%
CCOc1ccc(-c2cc(C(=O)N/N=C/c3cccnc3)c3ccccc3n2)cc1	62*	-11%	26*	-23%
COc1cccc(CNC(=O)c2oc3ccc4c(c3c2C)C(=O)CC(C)(C)O4)c1OC	·	10%	·	8%
O=C(CCS(=O)(=O)Cc1ccccc1)N1CCc2ccccc2C1	-19	25%	-1	28µM*
Cc1cc2cc(OCc3ccccc3)ccc2n1C	31*	53%	25*	-24%
Cc1ncsc1C(=O)Nc1nc2c(s1)CC(C)CC2 (stereo not given)	82*	27%	27*	-8%[11.4 µM]
CCCCCCCOC(=O)c1ccc(OC(=O)c2cccnc2)cc1	53	·	16*	-8%
COc1cc2[nH]c(=O)n(CCCCCC(=O)N3CCN(c4ccc(Cl)cc4)CC3)c(=O)c2cc1OC	·	18µM*	·	-3%
CCOC(=O)c1cc(-c2ccc(C)cc2)n(CC(=O)NC2CCCCCC2)c1C	·	25%	·	7%
COc1ccc(S(=O)(=O)N2CCC(C(=O)N(C)Cc3ccc(C)o3)CC2)cc1OC	·	-9%	·	40µM*
Fc1ccc(Cl)cc1/C=N/n1cnnc1SCc1ccccc1	11	21%	3	5%
CC(C)(O)C1CC[C@@](C)([C@@H]2CC[C@]3(C)[C@H]2[C@H](O)CC2[C@@]4(C)CCC(O)C(C)(C)C4C(OC4OC(CO)C(O)C(O)C4O[C@@H]4OCC(O)C(O)C4O)C[C@]23C)O1 (stereo not given in full)	·	-11%	·	·
CCC(=O)Nc1nc2ccc3sc(C)nc3c2s1	96*	8%	50*	-1%
CN(CCC(=O)Nc1ccc2c(c1)OCO2)Cc1ccccc1	18	·	-1	-35%
CC(C)c1ccc(COc2ccc(C(=O)N3CCOCC3)cc2)cc1	70	4%	16*	·
Clc1cccc(/C=N/Nc2nnc(Cl)c3ccccc23)c1	62*	·	19	-24%
N#C/C(=C\c1ccc(C(=O)O)cc1)c1ccccn1	13	1%	9	5%
CSc1nsc(SCC(=O)Nc2ccccc2C(=O)O)n1	44*	39%	19*	-12%
CCCSc1nc2c(c(=O)[nH]1)C(c1ccc(F)cc1F)CC(=O)N2 (stereo not given)	·	2%	·	-3%
CCOc1ccc(CCNC(=O)c2cc3c(=O)[nH]c4ccc(C)cc4c3s2)cc1OCC	·	0%	·	3%
O=C(NCCc1ccccc1)c1ccccc1Cl	6	-54%	13*	11%
CCOC(=O)c1ccc(NC(=O)CCCn2nc(C)c3sc4ccccc4c3c2=O)cc1	·	-12%	·	-35%
Cc1ccc(Nc2nc3ccccc3n3cnnc23)c(Cl)c1	7	-7%	5	9%
Cc1ccc([C@@H]2[C@@H]3C(=O)N(C)C(=O)[C@@H]3[C@]3(C)C(=O)N(Cc4ccccn4)CC(=O)N23)o1	-8	-1%	-4	-23%
SMILES	Shiga inhibitor	FMDV inh	CHX counter	Sm TGR inh
Fc1ccc(CNc2cc(-c3ccccc3)nc3nncn23)cc1	·	?	·	-3%
O=C(NCCc1ccccc1F)C1CCC(=O)N(Cc2ccccc2F)C1 (stereo not given)	25*	3%	18*	?
CCn1nc(C)c(Br)c1-c1nc(CS(=O)(=O)c2ccsc2)no1	26	8%	28*	16%
NC(=O)c1ccccc1OCC(=O)N1CCC(Cc2ccccc2)CC1	·	32µM*	·	7%
Cc1ccc(/C(N)=N/OC(=O)c2ccc(Cl)cc2Cl)cc1	92*	-54%	82*	-2%
COc1ccccc1C(=O)Nc1ccncc1	·	-4%	-4	-5%
Cc1cccc(NC(=O)c2ccc3nccnc3c2)n1	46*	-3%	49*	4%
COc1cc(-c2c(C(C)=O)c(C)nc3c2C(=O)c2ccccc2-3)cc(OC)c1OC	-6	29%	-2	0%
CCOC(=O)C1CCN(Cc2cc(Cl)c3ccccc3c2O)CC1	47	-7%	12*	4.5µM*
CCOC(=O)CCc1c(C)c2ccc(OC3CCCCC3=O)cc2oc1=O (stereo not given)	27	?	21*	8%
CCN(CC)C(=O)c1sc2c(c1C)c(=O)n(-c1ccc(C)c(C)c1)c(=O)n2CC(=O)Nc1ccc(OC)cc1OC	·	-8%	·	-6%
O=C(CSc1nc(-c2ccccc2)no1)N1CCCCC1	·	-11%	·	5%
CC(C)(C)C(=O)Nc1ccc2nc(SCC(=O)N3CCCC3)sc2c1	·	-2%	·	-1%
CCOC(=O)c1cnc2ccccc2c1Nc1ccc(C(=O)O)cc1	-6	-5%	12	48%
Cc1cc(C)c(NC(=O)CSc2nc3ccccc3c3nc(-c4ccccc4)nn23)c(C)c1	·	-5%	·	0%
COc1ccc(OC)c(Nc2ncnc3c2cnn3-c2ccccc2)c1	44	·	21*	-1%
O=C(Nc1ncccn1)c1cc(-c2cccc(Br)c2)nc2ccccc12	14	?	-1	9%
CCOC(=O)c1ccc(NC(=O)C(CC)Sc2nc3ncccc3o2)cc1 (stereo not given)	·	-3%	·	0%
COc1ccc(S(=O)(=O)N(CC(=O)NCCSc2ccccc2)c2ccc(C)cc2)cc1	·	-10%	·	0%
CN(Cc1cccc(-n2cccn2)c1)C(=O)CCc1nnc(C2CCCCC2)o1	55*	42%	40*	-18%
Cc1ncoc1C(=O)Nc1nccs1	10	23%	1	67%
Cc1ccc(CNC(=O)c2nc(S(=O)(=O)Cc3ccc(C)cc3)ncc2Cl)cc1	·	-50%	·	?
Cc1cc(/C=C2\SC(=S)NC2=O)cc(C)c1O	37	30%	15*	-25%
CCc1cc2c(=O)n(Cc3ccco3)c(SCC(=O)NC3CCS(=O)(=O)C3)nc2s1 (stereo not given)	-12	10%	16	16µM*
Oc1cc(NCc2cccnc2)ccc1-c1nc2ccccc2o1	84*	24%	53*	-14%
SMILES	Shiga inhibitor	FMDV inh	CHX counter	Sm TGR inh
COc1cc2c(c(OC)c1OC)-c1c(cc3c(c1OC)OCO3)[C@@H](OC(C)=O)[C@H](C)[C@H](C)C2	17	?	-4	-2%
Cc1cccc(C(=O)O/N=C(\N)c2ccc(Cl)cc2)c1	71*	62%	56*	0%
COc1ccc(C(=O)Nc2cccc(C)c2)cc1	61*	0%	28*	-10%
O=C(COc1ccccc1-c1nc(-c2ccccc2)no1)Nc1ccccc1[N+](=O)[O-]	·	20%	·	-11%
Cc1cc(C)c(COc2ccc(/C=N/n3c(C)n[nH]c3=S)cc2)c(C)c1	30*	-27%	9	-12%
FC(F)(F)c1ccccc1-n1c(-c2cnccn2)n[nH]c1=S	53*	-29%	41*	-4%
Cc1ccc2c(C)c(C(=O)N(Cc3ccc(N(C)C)cc3)C3CCS(=O)(=O)C3)oc2c1 (stereo not given)	5	-27%	1	2%
CCCCN1C(=O)/C(=C/C=C2\SCCN2C)SC1=S	67*	50%	33*	-21%
CC(=O)Oc1ccc(C23CC4CC(CC(C4)C2)C3)cc1C(=O)O	37*	·	-3	7%
Cc1ccc(SC[C@H](CC(C)C)N2CCN(CCc3ccccc3)CCC2=O)cc1	43*	12%	52*	-28%
COc1ccc2[nH]c(=O)c(CNc3cc(C)ccc3C)cc2c1	43*	?	14*	-1%
COc1ccc(Cl)cc1NC(=O)Cn1c(=O)n2nc(-c3ccccc3)nc2c2ccccc21	·	6%	·	0%
O=C(N=NC(=O)c1ccc2c(O)n(CC3CCCO3)c(O)c2c1)c1cccnc1 (stereo not given)	-16	10%	-2	4%
COC(=O)c1ccc(-c2cc(CC3(C(=O)OC)CCN(C(=O)OC(C)(C)C)CC3)on2)cc1	7	?	-3	0%
O=C1Nc2ccccc2Oc2cc([N+](=O)[O-])ccc21	42	7%	31	-21%
NC1(C(=O)O)CCc2cc(P(=O)(O)O)ccc21 (stereo not given)	·	16%	·	·
Cc1nn(C)cc1C(=O)NNC(=S)Nc1ccccc1	21	48%	17*	2%

Compound activity from PubChem.
